# Laboratory results: publication PMC5540273 (PLoS ONE, 2017)
# Assays:
# Details in all cases: concentration: 1 μM, replicates: in singlicate; n = 1
# PRKCE = system: PRKCE
# PRKCH = system: PRKCH
# PRKCI = system: PRKCI
# PRKCQ = system: PRKCQ
# PRKD1 = system: PRKD1
# PRKD2 = system: PRKD2
# PRKD3 = system: PRKD3
# PRKG1 = system: PRKG1
# PRKG2 = system: PRKG2
# PRKR = system: T1, PRKR
# T1 construct: gene EIF2AK2
# PRKX = system: PRKX
# PRP4 = system: PRP4
# PYK2 = system: T2, PYK2
# T2 construct: gene PTK2B
# QSK = system: QSK
# RAF1 = system: RAF1
# RET = system: RET
# RIOK1 = system: RIOK1
# RIOK2 = system: RIOK2
# RIOK3 = system: RIOK3
# RIPK1 = system: RIPK1
# 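Further: KINOMEscan kinase panel screen.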
SMILES,%Inh (PRKCE),%Inh (PRKCH),%Inh (PRKCI),%Inh (PRKCQ),%Inh (PRKD1),%Inh (PRKD2),%Inh (PRKD3),%Inh (PRKG1),%Inh (PRKG2),%Inh (PRKR),%Inh (PRKX),%Inh (PRP4),%Inh (PYK2),%Inh (QSK),%Inh (RAF1),%Inh (RET),%Inh (RIOK1),%Inh (RIOK2),%Inh (RIOK3),%Inh (RIPK1)
COc1cccc(-n2cnc3c(N)ncnc32)c1 [SKF-97416],33%,0%,25%,1%,0%,0%,0%,19%,14%,13%,32%,0%,0%,28%,0%,0%,0%,22%,0%,0%
Nc1nccc2scc(-c3ccc4c(c3)CCN4C(=O)Cc3ccccc3)c12 [GSK2576924],0%,31%,20%,0%,0%,16%,11%,10%,12%,8%,14%,13%,0%,0%,5%,11%,13%,6%,11%,71%
Cc1nnc(-c2ccc3ncn(-c4ccc(S(C)=O)cc4)c3c2)o1 (stereo not drawn),3%,4%,0%,3%,0%,35%,0%,0%,13%,0%,3%,0%,12%,0%,0%,7%,6%,11%,20%,4%
Cn1c(=O)c(F)c(Nc2ccc(I)cc2F)c2c(=O)n(OC[C@H](O)CO)cnc21,0%,0%,34%,6%,0%,0%,0%,8%,7%,0%,0%,0%,17%,0%,37%,11%,5%,0%,23%,0%
Nc1ncnc2c1ncn2-c1cccc2ccccc12 [SKF-97184],5%,5%,22%,0%,0%,0%,0%,0%,0%,0%,0%,0%,4%,6%,0%,0%,7%,0%,5%,0%
Fc1cccc(CSc2nnc(-c3ccc4c(c3)CCO4)o2)c1,0%,0%,3%,15%,0%,12%,0%,0%,26%,0%,7%,0%,8%,0%,2%,0%,0%,5%,8%,3%
COc1ccc(Nc2nccc(N3CCC(NS(=O)(=O)c4ccc(NC(C)=O)cc4)C3)n2)cc1 (stereo not drawn) [GSK1379729],22%,22%,22%,10%,25%,0%,41%,12%,0%,0%,2%,14%,0%,11%,18%,28%,38%,9%,29%,28%
Cc1ccc(Oc2ccc(Nc3ncnc4cc[nH]c34)cc2C)cn1,0%,27%,7%,9%,0%,2%,8%,0%,23%,8%,2%,46%,9%,13%,5%,8%,100%,0%,24%,0%
COc1cc(OC)cc(-c2cc3cnc(N)nc3nc2NC(=O)NC(C)(C)C)c1,51%,0%,2%,0%,0%,0%,0%,14%,0%,16%,5%,0%,4%,0%,0%,32%,8%,0%,45%,0%
CC(C)(C)c1ccc(C(=O)Nc2cn3cc(-c4ccccc4)ccc3n2)cc1,5%,0%,10%,37%,8%,19%,4%,1%,0%,0%,3%,19%,0%,0%,0%,0%,2%,14%,22%,0%
Cc1ccc(-c2ccc3c(ccc4sc5c(c43)NC[C@@H](C)N=C5N(C)C)n2)cn1,36%,0%,0%,0%,10%,0%,20%,0%,0%,0%,0%,0%,0%,0%,0%,0%,0%,0%,0%,0%
Cc1ccccc1COc1cc(-n2cnc3cc(Cl)ccc32)sc1C(N)=O [GW813349],2%,0%,20%,1%,7%,0%,0%,8%,7%,0%,0%,19%,4%,0%,0%,7%,23%,27%,13%,16%
CCS(=O)(=O)c1ccc(OC)c(Nc2ncc(-c3ccc(F)cc3)o2)c1.Cl [GW591947],0%,18%,11%,0%,0%,0%,0%,45%,0%,0%,0%,16%,11%,0%,9%,13%,22%,0%,29%,10%
C[C@@H]1CC[C@H](C(=O)NC2CCCCC2)CN1c1cc(-c2ccc3c(N)n[nH]c3c2)nc(N)n1 [GSK2291363],14%,34%,37%,34%,0%,12%,26%,17%,0%,14%,84%,26%,24%,7%,16%,53%,96.1%,22%,93.7%,22%
COc1ccc(-c2cc3c(C)nc(N)nc3n([C@H]3CC[C@H](O)CC3)c2=O)cn1,36%,0%,0%,0%,3%,0%,0%,0%,0%,0%,0%,0%,0%,0%,0%,0%,0%,0%,0%,0%
Nc1ncnc2c1ncn2-c1cccc(F)c1 [SKF-97560],3%,0%,22%,20%,0%,10%,9%,0%,10%,0%,0%,0%,6%,13%,14%,1%,38%,19%,49%,22%
CCc1nc(-c2cccc(C)c2)c(-c2ccncc2)s1,0%,0%,28%,6%,0%,26%,9%,0%,11%,0%,0%,26%,0%,0%,22%,0%,12%,8%,12%,0%
COC(=O)c1c(-c2ccccc2)c2cc(Br)ccc2c(=O)n1Cc1ccc(NC(=O)CCC(=O)O)cc1,0%,7%,0%,21%,0%,0%,0%,0%,0%,0%,10%,0%,16%,0%,14%,5%,0%,0%,0%,0%
COc1cc(Nc2nccc(N3CCC(NC(=O)C(C)c4ccc(Cl)cc4)C3)n2)cc(OC)c1OC (stereo not drawn) [GSK1379757],0%,14%,0%,0%,0%,0%,0%,1%,4%,0%,5%,23%,10%,2%,10%,7%,58%,0%,54%,20%
Cc1cc(Nc2nc(-c3cccc(C)n3)nc3ccccc23)ccn1 [GW872411],0%,0%,0%,0%,99.4%,99.9%,76%,14%,0%,0%,0%,0%,14%,0%,0%,0%,0%,0%,0%,0%
COc1cccc(C2=C(Nc3cccc(C(=O)O)c3)C(=O)NC2=O)c1 [SB-390770],15%,28%,100%,11%,0%,0%,0%,0%,0%,0%,7%,49%,0%,0%,11%,17%,14%,6%,0%,0%
